The first test in a line: A549 cell viability effects, profiling panel, calcein-AM fluorescence, 48 h, basal (AID 1162). To be noted: higher = more signal.
For the molecule `O=C(c1ccccc1)N1C(=O)[C@@]2(Cc3ccccc31)N=C(c1ccc(OCCCO)cc1)O[C@H]2c1ccccc1`, the z-score was -1.31.

As to `C=C(/C(=C/C[C@H](OC(C)=O)c1ccccc1OCCO)c1cnc2ccccc2c1)C(C)C`, the z-score is 0.689.

As to `CC(C)C(CO)N1C(=O)[C@@H]2C3C(=O)OCCC/C=C\[C@H]3OC23C=CCN(CCN2CCOCC2)C(=O)[C@@H]13` (stereo not given in full), the z-score was 1.12.

As to `CCCC[C@H]1OB(O)C[C@H]2C1=C(COC)C[C@H]1C(=O)N(C)C(=O)[C@H]12`, the z-score was -0.0959.

`COC(=O)[C@@]1(Cc2ccc(F)cc2)[C@H]2c3cc(C(=O)N(C)C)n(Cc4ccc(Cl)c(C(F)(F)F)c4)c3C[C@H]2CN1C(=O)c1ccccc1`: the z-score is -1.16.

As to `COc1ccc(CCNC(=O)[C@@]2(Sc3ccc(C)cc3)CC(=O)N(C3Cc4ccccc4C3)[C@@H]2c2ccc(CO)cc2I)cc1`, the z-score was 2.04.

As for `CCCC[C@H]1OB(O)C[C@H]2C1=C(COC)Cn1c(=O)n(-c3ccccc3)c(=O)n12`, the z-score is 0.0913.

In the case of `CN(C)CCCCCCNC(=O)[C@@H]1C[C@@H]2C(=O)N[C@@H](Cc3ccccc3)C(=O)N2[C@@H]1c1ccc(O)cc1`, the z-score was -0.58.

On to `C=C(COC)/C(=C/C[C@H](OC(C)=O)c1ccc(CO)o1)c1cc(C(=O)OC)ccc1OC`, for which the z-score was -0.588.

For the molecule `COC(=O)[C@@]1(Cc2ccc(OC)cc2)[C@@H]2C(=CC(=O)[C@H]2CC(=O)C(=O)N2CCCC2)CN1C(=O)c1ccccc1`, the z-score was -0.0504.

Consider `Cc1ccc(N2C(=O)c3ccccc3[C@@H](C(=O)NC3CC3)[C@@H]2c2ccc(CO)cc2)nc1`, for which the z-score is -0.684.

In the case of `COCCOC(=O)N1C(=O)[C@@]2(c3cc(C#CCC(C(=O)OC)C(=O)OC)ccc31)[C@H](C(=O)Nc1nc3ccccc3s1)[C@H]1C(=O)O[C@H](c3ccccc3)[C@H](c3ccccc3)N1[C@@H]2c1ccccc1OCCO`, the z-score is 1.84.

Take `COCCOC(=O)N1C(=O)[C@@]2(c3cc(C#CCC(C(=O)OC)C(=O)OC)ccc31)[C@H](c1ccccc1OCCO)N1[C@H](c3ccccc3)[C@H](c3ccccc3)OC(=O)[C@H]1[C@@H]2C(=O)NC[C@H](O)c1ccccc1`: the z-score is -0.0256.

Consider `CCCC[C@@H]1C[C@H]1[C@@H](NC(=O)c1ccccc1)c1ccc(C(=O)OC)cc1`, for which the z-score is -0.992.

As for `O=C1[C@@]23C=C(Br)[C@H](C[C@@H]2CCOC3)[C@@]12CO2`, the z-score is 0.845.

A further test is described as follows: adipocyte viability effects, profiling panel, cell-based, 3T3-L1 adipocytes, calcein-AM fluorescence, 48 h, basal (AID 1163). To be noted: 3T3-L1 adipocytes viability, higher = more signal.
Take `C=C(/C(=C/C[C@H](OC(C)=O)c1ccc(CO)o1)c1cc(C(=O)OC)ccc1OC)C(C)C`: the z-score was 1.4.

For `COC(=O)[C@@]1(Cc2ccccc2)N=C(c2ccc(OCCCO)cc2)O[C@H]1c1ccccc1`, the z-score was 0.598.

For the molecule `CC(C)C[C@@H]1NC(=O)[C@@H]2C[C@H](C(=O)NCc3ccc(F)cc3)[C@H](c3cccc(OCCO)c3)N2C1=O`, the z-score is -0.613.

With `O=C1c2ccccc2[C@](Cc2ccccc2I)(C(=O)NCCN2CCOCC2)[C@H](c2ccc(CO)cc2)N1C1CCCCC1`, the z-score was 0.195.

Turning to `O=C1c2ccccc2[C@](Cc2ccccc2I)(C(=O)NCCN2CCOCC2)[C@H](c2ccc(CO)cc2)N1Cc1ccccc1Cl`, the z-score was 0.261.

As for `CC(C)C(=C=CC[C@@H](O)c1ccc(OCCO)cc1)C[C@@H](O)COCc1ccccc1`, the z-score was 1.46.

Take `COC(=O)[C@]1(CCC(=O)OC(C)(C)C)N=C(c2ccc(OCCCO)cc2)O[C@@H]1c1ccccc1CN=[N+]=[N-]`: the z-score was -0.354.

For `NC(=O)NCC#Cc1ccc2c(c1)[C@]1(C(=O)N2)[C@H](c2ccccc2OCCO)N2[C@H](c3ccccc3)[C@H](c3ccccc3)OC(=O)[C@H]2[C@@H]1C(=O)Nc1nc2ccccc2s1`, the z-score was 0.226.

With `C=CCC(OC(C)=O)[C@@H]1[C@@H](N(Cc2ccc(-c3ccccc3)cc2)C(=O)Cc2ccc(OC)cc2)c2cc(OCCCO)ccc2N1C(=O)Cc1ccc2ccccc2c1` (stereo not given in full), the z-score is 0.358.

As to `C=C(CCCC)C(=O)CC[C@@H](OC(=O)c1ccccc1-c1ccccc1C(=O)O)c1ccc(OCCO)cc1`, the z-score was 1.22.

As for `CCCC[C@@H]1C[C@H]1[C@@H](NC(=O)c1ccco1)c1ccccc1C(F)(F)F`, the z-score is -1.51.

On to `CCOC(=O)C[C@H]1[C@H](OC(=O)c2cc3ccccc3oc2=O)[C@@H](NC(=O)c2ccccc2)c2cc(OCCCO)ccc2N1C(=O)c1ccc2ccccc2n1`, for which the z-score was 0.785.

In the case of `CCN(CC)c1ccc(N2CC=CC34O[C@@H]5C=CCCOC(=O)C5[C@H]3C(=O)N(CCCCCCO)[C@@H]4C2=O)cc1` (stereo not given in full), the z-score was 1.45.

Regarding `COC(=O)[C@@]1(Cc2ccccc2)[C@H]2c3cc(C(=O)N(C)C)n(Cc4ccsc4Br)c3C[C@H]2CN1C(=O)c1ccccc1`, the z-score was -1.34.

In the case of `COCCOC(=O)N1C(=O)[C@@]2(c3ccccc31)[C@H](c1ccccc1OCCO)N1[C@H](c3ccccc3)[C@H](c3ccccc3)OC(=O)[C@H]1[C@@H]2C(=O)N1CCN(c2ncccn2)CC1`, the z-score was -0.678.

Take `O[C@@H](Cc1ccccc1)[C@H]1C2C=CCCC=C2CN1Cc1cccc(Cl)c1` (stereo not given in full): the z-score is -0.0495.

Take `COc1cc2c(cc1OC)CN(C(=O)[C@@H]1[C@H]3C(=O)O[C@H](c4ccccc4)[C@H](c4ccccc4)N3[C@H](c3ccccc3OCCO)[C@@]13C(=O)Nc1ccc(C#CCCO)cc13)CC2`: the z-score is 0.784.

As for `Cc1ccc(S[C@]2(C(=O)O)CC(=O)N(C(C)C)[C@@H]2c2ccc(CO)cc2I)cc1`, the z-score was 0.827.

As to `O=C1O[C@H](c2ccccc2)[C@H](c2ccccc2)N2[C@H]1[C@@H](C(=O)N1CCCCCCC1)[C@]1(C(=O)Nc3ccc(C#CCCO)cc31)[C@H]2c1ccccc1OCCO`, the z-score was 0.911.

Turning to `C=CCNC(=O)[C@@H]1[C@H]2C(=O)O[C@H](c3ccccc3)[C@H](c3ccccc3)N2[C@H](c2ccc(O)cc2)[C@@]12C(=O)N(C(=O)OCCOC)c1ccc(C#CCNC(N)=O)cc12`, the z-score was 0.921.

Regarding `O=C(c1ccccc1)N1C(=O)[C@@]2(Cc3ccccc31)N=C(c1ccc(OCCCO)cc1)O[C@H]2c1ccccc1`, the z-score is 0.668.

As to `C=C(/C(=C/C[C@H](OC(C)=O)c1ccccc1OCCO)c1cnc2ccccc2c1)C(C)C`, the z-score was -0.665.

On to `CC(C)C(CO)N1C(=O)[C@@H]2C3C(=O)OCCC/C=C\[C@H]3OC23C=CCN(CCN2CCOCC2)C(=O)[C@@H]13` (stereo not given in full), for which the z-score was -0.453.

With `CCCC[C@H]1OB(O)C[C@H]2C1=C(COC)C[C@H]1C(=O)N(C)C(=O)[C@H]12`, the z-score is -0.671.

Consider `COC(=O)[C@@]1(Cc2ccc(F)cc2)[C@H]2c3cc(C(=O)N(C)C)n(Cc4ccc(Cl)c(C(F)(F)F)c4)c3C[C@H]2CN1C(=O)c1ccccc1`, for which the z-score was -0.207.

As to `COc1ccc(CCNC(=O)[C@@]2(Sc3ccc(C)cc3)CC(=O)N(C3Cc4ccccc4C3)[C@@H]2c2ccc(CO)cc2I)cc1`, the z-score was 0.129.

For the molecule `CCCC[C@H]1OB(O)C[C@H]2C1=C(COC)Cn1c(=O)n(-c3ccccc3)c(=O)n12`, the z-score was -0.21.

As to `CN(C)CCCCCCNC(=O)[C@@H]1C[C@@H]2C(=O)N[C@@H](Cc3ccccc3)C(=O)N2[C@@H]1c1ccc(O)cc1`, the z-score was 0.502.

Regarding `C=C(COC)/C(=C/C[C@H](OC(C)=O)c1ccc(CO)o1)c1cc(C(=O)OC)ccc1OC`, the z-score is 0.635.

Take `COC(=O)[C@@]1(Cc2ccc(OC)cc2)[C@@H]2C(=CC(=O)[C@H]2CC(=O)C(=O)N2CCCC2)CN1C(=O)c1ccccc1`: the z-score was -0.386.

On to `Cc1ccc(N2C(=O)c3ccccc3[C@@H](C(=O)NC3CC3)[C@@H]2c2ccc(CO)cc2)nc1`, for which the z-score is 0.516.

Consider `COCCOC(=O)N1C(=O)[C@@]2(c3cc(C#CCC(C(=O)OC)C(=O)OC)ccc31)[C@H](C(=O)Nc1nc3ccccc3s1)[C@H]1C(=O)O[C@H](c3ccccc3)[C@H](c3ccccc3)N1[C@@H]2c1ccccc1OCCO`, for which the z-score is 0.6.

With `COCCOC(=O)N1C(=O)[C@@]2(c3cc(C#CCC(C(=O)OC)C(=O)OC)ccc31)[C@H](c1ccccc1OCCO)N1[C@H](c3ccccc3)[C@H](c3ccccc3)OC(=O)[C@H]1[C@@H]2C(=O)NC[C@H](O)c1ccccc1`, the z-score is 0.821.

`CCCC[C@@H]1C[C@H]1[C@@H](NC(=O)c1ccccc1)c1ccc(C(=O)OC)cc1`: the z-score is -0.334.

In the case of `O=C1[C@@]23C=C(Br)[C@H](C[C@@H]2CCOC3)[C@@]12CO2`, the z-score is -0.711.

These data come from PubChem BioAssay.
Also: test concentration not given here.
